Screening data (PubChem BioAssay)
KDM5B inhibitor – KDM5B demethylase inhibition. hit rate 2.6% among 220,000. Q9UGL1. Potency, µM (doses to about 57.7 µM), hits mostly inhibitors. KDM5B demethylase, FDH-coupled NADH fluorescence (FDH is formaldehyde dehydrogenase); active means well fitted inhibition curve with a large enough effect; further: 0% is about no effect; nearly all actives have a fitted effect of over 70% in size
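KDM5BΔAP (200 nM final) in 50 mM HEPES pH 7.5, 0.01% Tween-20 was preincubated 10 min at RT with compound over a concentration range. Substrate mix (H3K4me3 12.5 µM, α-KG 25 µM, Fe²⁺, ascorbate, NAD⁺, FDH) was added, and NADH fluorescence change over 30 min gave dose-response curves.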
* = called active by the depositor; i = inactive. This excerpt belongs to a sample that is enriched for hits. Potency means the concentration at half of the fitted maximal effect.

SMILES	KDM5B inhibitor
O=C(NCCCc1ccccc1)c1ccc2nccn2c1	35.5µM*
Cc1nc2ccccc2nc1SCC(=O)Nc1ccccc1C(F)(F)F	i
S=C(NN=C1CCCCC1)NC1CCCCC1	i
O=C(CCc1nc2ccccc2s1)NCC1CCCCC(=O)N1 (stereo not given)	i
Cc1ccc2nc(CO[C@H]3CN(C(=O)c4ccccc4)C[C@H]3F)[nH]c2c1	i
CCn1c(-c2ccccc2)nn(CC(=O)NCc2ccsc2)c1=O	i
CCOC(=O)C1=C(c2ccccc2)NC(=S)NC1c1ccccc1 (stereo not given)	i
O=C(CN1CC2CC(C1)[C@H]1CCCC(=O)N1C2)NCCCN1CCCC1=O (stereo not given in full)	i
Cc1cc(C)cc(OCC(=O)Nc2ccc3oc(-c4ccncc4)nc3c2)c1	i
CN(C)[S+](=O)([O-])c1ccc2c(c1)OCCN(Cc1ccc(F)cc1F)C2	i
COc1ccccc1N1CCCc2ncc(C(=O)N3CC[S+](=O)([O-])CC3)cc21	i
CN1CCC(NC(=O)C2(C)CCc3cnc(Nc4ccccc4)nc32)CC1 (stereo not given)	i
Cn1nc(C(=O)NC2CCc3nn(CC4CC4)c(=O)n3CC2)c2ccccc21 (stereo not given)	28.2µM*
O=C(/C=C/Nc1ccc(OCc2ccccc2)cc1)c1ccc(Br)cc1	i
Cc1cccc(-c2noc(CNC(=O)Nc3cccc4ccccc34)n2)c1	i
COc1cc(C(=O)Oc2c(OC)cccc2OC)ccc1OC(F)F	i
COc1ccccc1N1CCCc2ncc(C(=O)NCCc3c[nH]c4ccccc34)cc21	28.2µM*
Cc1cc(C)cc(C2(CNC(=O)C3NCCc4[nH]cnc43)CCCC2)c1 (stereo not given)	i
N#CCCn1c(SCC(=O)N(C2CCCCC2)C2CCS(=O)(=O)C2)nc2ccccc21 (stereo not given)	i
O=C1COCC2(CN1Cc1cccc(OC(F)(F)F)c1)CN(c1nccs1)C2	i
CC(c1cc2ccccc2[nH]1)N(C)C(=O)C1CCN(CC(N)=O)CC1 (stereo not given)	i
COc1ccc(-c2nc3nccc(-c4ccco4)n3n2)c(OC)c1	22.4µM*
O=C(NCc1ccc(Cl)nc1)c1cnn2c1CN(C(=O)c1cccnc1)CC2	i
NCCSc1ncc(C(F)(F)F)cc1Cl	i
COc1cc2c(cc1OC)C(C[C@H]1CN(C(=O)Nc3ccc(Cl)cc3)CC[C@H]1CC(=O)O)=NCC2	28.2µM*
SMILES	KDM5B inhibitor
COc1ccccc1N1CCCc2ncc(C(=O)NCc3cccc(Cl)c3)cc21	31.6µM*
COc1cccc(C(=O)NCCC2CCN(C(=O)Nc3cccc(C)c3)CC2)c1	i
COCc1nc2nccc(-c3ccc(OC)cc3)n2n1	i
CCOc1ccc(-c2noc(-c3nnn(-c4cc(C)ccc4C)c3N)n2)cc1	i
CCN(CC)S(=O)(=O)c1ccc2[nH]c(=O)cc(C(=O)NC(C3CC3)C3CC3)c2c1	i
COc1cccc(C(=O)N2CC3(Cc4ccccc4N([S+](C)(=O)[O-])C3)C2)c1	i
Cn1c(CNC(=O)C2(C)CCCCC(=O)N2)nc2ccccc21 (stereo not given)	i
COC(=O)CN(CC(=O)NC(=O)NCC(F)(F)F)Cc1ccccc1	i
c1ccc2ncc(CNC[C@H]3COCc4nc5ccccc5n43)cc2c1	i
C[C@@H](NC(=O)c1ccccc1)c1onc(-c2ccc(F)cc2)c1C(=O)O	i
O=C(Cc1c[nH]c2ccccc12)NC1CCCNC1=O (stereo not given)	i
COc1ccc(NC(=O)c2nc3nc(C)cc(C)n3n2)cc1OC	i
COc1ccc(CCc2nc3nccc(-c4ccccn4)n3n2)cc1	i
CC(C)C(=O)NC(Nc1ccc(Br)cc1)C(Cl)(Cl)Cl (stereo not given)	i
CN1C(=O)c2cccn2CC1CNC(=O)c1cccc2nccnc12 (stereo not given)	i
COCCN1C(=O)[C@@H]2C[C@@H](CN2Cc2ccccc2)Oc2ccccc21	i
COc1ccc(-c2nc(C)nc3c2CCN([S+](=O)([O-])c2ccccc2)CC3)cc1	i
COc1ccc(C(=O)NCCn2cccc2-c2nc(-c3ccccc3)no2)cc1F	i
COc1ccccc1NC(C)c1nnc(-c2cccs2)o1 (stereo not given)	i
N#Cc1cccc(C(=O)N2CCC(n3cc(-c4nc(-c5ccccc5)no4)nn3)C2)c1 (stereo not given)	i
CC(=O)NC1(C)CCCN(Cc2cccc(-c3cccc(F)c3)c2)C1 (stereo not given)	i
Cc1cc(-c2cc3c(cn2)CN(Cc2ccc(F)c(F)c2)CCN3)ccn1	i
Cc1ccccc1-n1nc(-c2c(C)nc3scc(CC(=O)NCC(C)C)n3c2=O)cc1C	28.2µM*
O=[N+]([O-])c1cccc(N/N=C/c2ccccn2)c1	i
Cc1nc2ccccc2c(C)c1CC(=O)NCC(C)C	i
SMILES	KDM5B inhibitor
Cn1cc(CN2CCOC[C@H](Oc3ccccc3)C2)cn1	i
COC[C@@H]1CN(S(=O)(=O)c2cccc(OC)c2)C[C@H]1C(N)=O	i
Cc1cccn2c(=O)c(C(=O)NCc3ccc(F)cc3)c(O)nc12	i
Cc1ccccc1OCc1nc(C2CCOC2)no1 (stereo not given)	i
CN1CCCC2(C1)CN(C)c1ccc(C(=O)NCc3cccs3)cc12 (stereo not given)	35.5µM*
COc1cccc2cc(-c3nc(-c4nonc4N)no3)c(=O)oc12	i
CCN(CC)c1sc(S(=O)(=O)CC)nc1S(=O)(=O)c1ccc(C)cc1	i
CN1CCCC2(C1)CN(C)c1ccc(C(=O)Nc3ccc(F)cc3)cc12 (stereo not given)	35.5µM*
Cc1ccc(N(Cc2nc3nc(C)cc(=O)n3[nH]2)C(=O)c2ccccc2Cl)cc1	i
Cc1noc(C)c1-c1cc2cc(CN(C)C)oc2c(NCc2ccccc2)n1	i
CN1CC(=O)N(C2CCCNCC2)Cc2c1ncnc2N1CCNC(=O)C1 (stereo not given)	i
O=C(C[C@@H]1CCNC[C@@H]1Cc1cc(COc2ccccc2)on1)NCc1ccccc1	i
CC(=O)N1CCC(C2CCN(S(=O)(=O)c3cccnc3)C2)CC1 (stereo not given)	i
CN(C)c1ccc(C(=O)NC2CCN(c3cc(-c4ccccc4)[nH]n3)C2)cc1 (stereo not given)	14.1µM*
COc1ccccc1C(=O)N1CCC2(CC1)COc1ccccc1CN2	i
O=C(NCCc1ccccc1)c1ccc(CSc2nc3ccncc3n2Cc2ccc(F)cc2)cc1	i
Cc1ccc(S(=O)(=O)NCCc2nnc3ccc(SCc4cc(C)ccc4C)nn23)cc1	i
CN1Cc2cccn2CC1CNC(=O)c1nn(C)c2ccccc12 (stereo not given)	15.8µM*
COc1cccc(C(=O)N[C@@H]2CN(c3ccccn3)C[C@H]2CN(C)C)c1OC	28.2µM*
COc1cc(F)cc(-c2ncc3c(n2)OCCN(c2cccc(C(F)(F)F)c2)C3=O)c1	i
O=C(C1CCOCC1)N1CC2CC(C1)[C@H]1CCCC(=O)N1C2 (stereo not given in full)	i
C=CCNC(=O)c1cnn(-c2ccc(C(F)(F)F)cn2)c1C(F)(F)F	i
COc1cc2ncnc(N3CC4CCC(C3)N4CC(F)(F)F)c2cc1OC	i
O=C(CCN1CCCCO1)NC1CCCc2nc(-c3ccccc3)ncc21 (stereo not given)	i
Cc1ccc(C)c(NC(=O)COC(=O)c2nc(-c3ccccc3)oc2C)c1	i
COc1ccc(-c2nc(N3CCOCC3)cc3c2CN(Cc2cnn(C)c2)C3=O)cc1OC	i
